HepG2 viability – HepG2 cytotoxicity, counter-screen for TGF-b inhibitors | HepG2 CAGA-GFP viability, ATP luminescence, 18 h | Potency, µM (doses to about 46.1 µM), for inactives: top-dose activity change, negative = cytotoxicity, hits mostly cytotoxic | 410,000 tested, 0.76% active; note: potency is the fitted concentration of half-maximal effect
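HepG2 CAGA-GFP cells (1000/well, DMEM with 1% FBS) received compound, then TGF-beta at 500 pg/mL final, and were incubated 18 hours at 37 degrees C. Viability was read by CellTiter-Glo luminescence. Media-only wells were set as complete cell-killing and DMSO as no toxicity.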
ATXN2 expr inh – inhibitors of ATXN2 expression. Potency, µM (titrated, usually from 57 µM), for inactives: top-dose activity change, negative = inhibition, most hits filed as inhibitors. 360,000 tested, 0.72% active. HEK-293 ATXN2-luciferase reporter, luminescence, 24 h. AID 1745845; note: potency is the fitted concentration of half-maximal effect; % is set by controls: 0 for no effect and ±100 for the full control effect; nearly all actives have a fitted effect of over 55% in size
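qHTS (up to 57 uM final) was run with 24 h compound exposure of reporter cells at 37 °C. Each well was multiplexed: SteadyGlo luminescence measured ATXN2-luciferase expression after a fluorogenic Gly-Phe-AFC viability readout (25 uM final).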
uPA generation – blocks generation of uPA at the cell surface | 330,000 tested, 0.31% active | AID 540303 | Potency, µM (top dose mostly 38.3 µM), inactives show top-dose activity change, negative = inhibition, actives largely listed as inhibitors | cell surface uPA generation assay, qHTS; active = well fitted inhibition curve with a large enough effect; inconclusive = small, poorly fitted or top-dose-only effect; inactive = no such curve, though single readings can be large or run the other way; tested in mouse RAW 264.7 cells; note: potency is the fitted concentration of half-maximal effect; % is set by controls: 0 for no effect and ±100 for the full control effect; nearly all actives have a fitted effect of over 55% in size
TGFb inhibitor – inhibitors of TGF-b signaling; Potency, µM (highest dose often 46.1 µM), for inactives: top-dose activity, negative = inhibition, most hits filed as inhibitors; HepG2 CAGA-GFP TGF-b/SMAD3 reporter, GFP fluorescence, 18 h; TGF-beta stimulated, 500 pg/mL final; 410,000 tested, 1.2% active; note: potency is the fitted concentration of half-maximal effect; % is set by controls: 0 for no effect and ±100 for the full control effect; nearly all actives have a fitted effect of over 65% in size
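Inhibition of TGF-beta-driven CAGA-GFP reporter expression in HEPG2 cells is measured by cellular GFP fluorescence after 18 h stimulation with 500 pg/mL recombinant TGF-beta in 1% FBS medium at 37 degrees C.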
Giardia killer – Giardia lamblia killing. AID 540267. 340,000 tested, 0.15% active. activity change, % at 7.66 µM, hits read low. Giardia lamblia trophozoite viability; in the data active = activity change below about -80%; inconclusive = between about -30% and that limit;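 note: parasites exposed to compound for two days anaerobically before the ATP read; % is set by controls: 0 for no effect and ±100 for the full control effect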
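Compounds were tested on trophozoites seeded at 100 cells/well and held 48 hrs at 37 deg C anaerobically. An ATP-based luminescent kit measured the remaining live cells.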
ATXN viability – reduces viability in counter-screen for ATXN expression inhibitors | S2 cells (HEK-293 line with an ATXN2-luciferase reporter) viability, CellTiter-Fluor protease fluorescence, 24 h | Potency, µM (highest dose often 56.7 µM), hits mostly cytotoxic | 400,000 tested, 0.49% active | AID 651635; note: potency is the fitted concentration of half-maximal effect; nearly all actives have a fitted effect of over 40% in size
Active calls of the source: *; i = inactive; ? = inconclusive; · = not tested or not shown; [ ] = remark or other dose. An excerpt weighted towards active compounds, which were near 2.6% of everything screened. Unless noted, calls come from the whole dose curve; as a rule, active = well fitted curve in the direction sought with a large enough effect; inconclusive = small, poorly fitted or top-dose-only effect, or another doubt; inactive = no such curve, though single readings can be large; an effect the other way counts as inactive or inconclusive.

SMILES	HepG2 viability	ATXN2 expr inh	uPA generation	TGFb inhibitor	Giardia killer	ATXN viability
CCNC(=O)NC(=O)c1csc([N+](=O)[O-])c1	9%	6%	-1%	-2%	?	i
Cc1cccc(N2CCN(C(=O)CS(=O)(=O)Cc3nc(-c4ccccc4F)oc3C)CC2C)c1 (stereo not drawn)	-19%	3%	-3%	-29%	-8	i
Cc1ccc(Nc2cc(C)nn2-c2nc(C)cc(=O)[nH]2)cc1	-27%	1.1µM*	-10%	2.2µM*	-19	2µM*
O=[N+]([O-])c1ccc(Sc2cccc3cccnc23)cc1	-15%	51%	9%	-7%	-2	i
C=CC[N+]1([C@H]2C[C@H]3[C@@H]4CC[C@H]5C[C@H](O)[C@@H](N6CCOCC6)C[C@]5(C)[C@@H]4CC[C@]3(C)[C@H]2OC(C)=O)CCCC1	·	1%	·	·	·	·
NC(=O)CC(NC(=O)Cc1ccc(Br)cc1)c1ccc(N2CCN(c3ccc(F)cc3)CC2)c([N+](=O)[O-])c1 (stereo not drawn)	11µM*	?	10%	?	-21	?
CC(C)(C)n1nnnc1C(CCc1ccccc1)N1CCN(C/C=C/c2ccccc2)CC1 (stereo not drawn)	-8%	-28%	·	?	·	?
CN(C)CCCn1c(SCC(=O)N2c3ccccc3Sc3ccccc32)nc2ccccc2c1=O	10µM*	28µM*	-12%	-21%	-4	25µM*
COc1cc(-c2ccc(Cl)cn2)cc2c1OCCN(S(=O)(=O)C[C@]13CC[C@H](CC1=O)C3(C)C)C2	·	·	·	·	·	i
O=C(NCCN1C(=O)S/C(=C\c2ccccc2Cl)C1=O)C1=COCCO1	-22%	7%	7.9µM*	-12%	-23	?
CNc1ncnc2c1ncn2[C@H]1CN(Cc2ccc(-c3ccccc3)cc2)C[C@@H](CO)O1	-22%	-22%	·	14%	·	i
CCSc1ncc(Cl)c(C(=O)Nc2ccccc2)n1	4%	16%	-7%	18%	-8	i
COC(=O)C(NC(=O)c1ccco1)(Nc1cc(C)ccn1)C(F)(F)F (stereo not drawn)	3.2µM*	3%	-2%	14%	7	i
CC(C)/C=C1\CC/C(=C\c2ccc(N(C)C)cc2)C1=O	21%	68%	1%	-7%	-4	i
COC1=C(c2ccccc2)C(=O)c2ccccc2C1=O	22µM*	?	-9%	11µM*	37	·
Cc1ccc(C(=O)N/N=C\c2ccc([N+](=O)[O-])s2)cn1	-7%	?	-9%	-24%	?	i
Cc1cc(N(C)C)cc(C)c1/C=C/c1cc[n+](C)c2ccccc12	-25%	·	·	8.9µM*	·	·
CCC[C@H](N[C@@H](C)C(=O)N1[C@@H]2CCCC[C@H]2C[C@H]1C(=O)O)C(=O)OCC	·	-4%	·	·	·	i
CCCCCCCCCn1c2c(c(=N)c3c1CCC3)CCCC2	-98%	?	-17%	6.3µM*	-20	?
CCc1nc2c(sc3nc4c(cc32)COC(C)(C)C4)c(=O)n1Cc1ccco1	-1%	7%	-5%	0%	11	i
COc1ccc(C(=O)NCc2nnc(SCC(=O)Nc3cc(Cl)ccc3OC)o2)cc1	-2%	·	12%	?	12	i
COc1ccc(-n2nc3cc(C)c(NC(C)=O)cc3n2)cc1	1%	8.9µM*	-8%	9%	?	i
Cc1ccc(-c2noc(-c3c(C)noc3C)n2)cc1	0.89µM*	·	5%	2%	7	i
COC(=O)c1cccc(C(=O)NCc2nc(-c3ccccc3NC(C)=O)oc2C)c1	·	·	·	·	·	i
O=c1c2ccccc2oc2ccc(C#CC3(O)CCCCC3)cc12	-30%	?	2.8µM*	?	?	·
SMILES	HepG2 viability	ATXN2 expr inh	uPA generation	TGFb inhibitor	Giardia killer	ATXN viability
Cc1onc(-c2ccccc2)c1C(=O)OCC(=O)Nc1ccc(OC(F)(F)F)cc1	-36%	?	4%	13µM*	26	i
Nc1cccc2[nH]cnc12	-9%	·	·	-18%	·	·
CCn1cc(CN2CCN(CCC(C)C)C(CCO)C2)c2ccccc21 (stereo not drawn)	11µM*	·	-2%	-16%	6	i
CN(C)CCNC(=O)c1cccc(-c2cc(NC=O)c3ncc(-c4cccc(C(F)(F)F)c4)n3c2)c1	20µM*	22µM*	·	?	·	28µM*
O=[N+]([O-])c1cc(CN2CCOCC2)c2cccnc2c1O	-6%	-30%	7%	-26%	28	?
CCCOc1ccccc1N/C(N)=N/c1nc(C)cc(C)n1	-7%	-28%[11.3 µM]	-4%	-17%	37	i
O=C(Cc1ccc[nH]c1=O)c1ccc(F)cc1	2%	·	·	2%	·	·
COc1cc(C(=O)OCC(=O)Nc2sccc2C(N)=O)cc(OC)c1OC	-34%	?	3.2µM*	0%	4	?
CCOc1ccc(C(=O)Nc2nnc(SCC(=O)NCC3CCCO3)s2)cc1 (stereo not drawn)	-16%	?	?	-8%	-94*	?
COc1ccc(C2CC(c3ccccc3)Oc3c(C)ccc(C)c32)cc1 (stereo not drawn)	-2%	·	·	3%	7	·
COc1ccc(/C=N/NC(=O)c2ccc(F)cc2)cc1CN1CCc2cc(OC)c(OC)cc2C1C (stereo not drawn)	-21%	-9%	-3%	-21%	1	i
COc1cccc(/C=C2\CCC(C3CCCC3)C2=O)c1 (stereo not drawn)	6%	56%	-4%	?	-2	i
CC1(C)CC(=O)c2c(C(F)(F)F)nn(-c3ccc(C(N)=O)c(NC4CCC(O)CC4)c3)c2C1 (stereo not drawn)	·	0.097µM*	·	·	·	·
CCCCCCCN(CCCCCCC)c1ccc(/C=C/c2ccnc3ccccc23)cc1	-4%	·	·	-4%	·	·
CC(C)(C)n1ncc2c(=O)n(Cc3ccc(F)cc3)cnc21	-4%	·	·	6%	·	·
COc1ccccc1Cn1c(C2CC(=O)N(c3ccccc3OC)C2)nc2ccccc21 (stereo not drawn)	-23%	-29%	·	13µM*	·	?
CCN1c2ccccc2NC2N=C(OC)C(c3ccccc3)C21 (stereo not drawn)	11µM*	?	?	13µM*	-5	i
COc1ccc(-n2ncc(Cl)c(Cl)c2=O)cc1	-30%	?	-11%	?	8	3.8µM*
Cc1ncc([N+](=O)[O-])n1CCOC(=O)c1ccccc1	-2%	53%	-6%	-8%	-100*	i
CCc1nnc(N/N=C/c2ccc(O)c(OC)c2)n1N	-104%	3%	-30%	18µM*	5	i
O=[N+]([O-])c1cccnc1N1CCN(c2ccccc2F)CC1	5%	19%	-8%	-3%	-7	i
CCNc1nc(NCC)nc(N/N=C/c2ccc([N+](=O)[O-])o2)n1	-32%	-18%	-5%	?	-82*	i
Cc1ccccc1Oc1cc(-n2ncc(Cl)c(Cl)c2=O)ncn1	7.1µM*	7.9µM*	2.2µM*	4µM*	-17	7.9µM*
